The results in this text go back to PubChem BioAssay (EPA / NIEHS).

Where a structure was tested more than once in an assay, its records may differ in their call. The source made the active and inactive calls. Rule for the calls: active = hit-call score of the fitted dose curve at least 0.9, where 1 is the maximum; inactive = score below 0.9.

Experiment [1] can be described thus: ATG_E_Box_CIS: Attagene CIS-FACTORIAL HepG2 Assay for human Enhancer Box (E-box) (AID 2282936). The conditions noted are these: HepG2 E-box cis-reporter transcription, actives raise or lower the signal. The method in brief:
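Transiently transfected HepG2, endogenous TF-driven reporters, 24 h dosing. Readout: RT-PCR plus capillary electrophoresis of fluorescent reporter fragments. Gain or loss of signal fitted bidirectionally against DMSO baseline.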

Experiment [2] can be described thus: ATG_M_61_CIS: Attagene CIS-FACTORIAL HepG2 Assay for M61 Transcription Factor (Internal Marker) (AID 2282937). The conditions noted are these: HepG2 Attagene CIS-FACTORIAL M61 internal marker reporter; actives raise or lower the signal. The method, boiled down: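 This endpoint serves as an internal background control within a multiplexed HepG2 cis-reporter panel. Cells are exposed for 24 h; reporter mRNA is amplified, fluorescently labelled and sized by capillary electrophoresis, with DMSO as negative control.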

Experiment [3] can be described thus: ATG_M_19_CIS: Attagene CIS-FACTORIAL HepG2 Assay for M19 Transcription Factor (Internal Marker) (AID 2282939). The conditions noted are these: HepG2 Attagene CIS-FACTORIAL M19 internal marker reporter; actives raise or lower the signal. The method, boiled down:
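In this multiplexed cell assay, transiently transfected HepG2 reporter units report endogenous transcription-factor activity; after 24 hours of treatment, labelled reporter cDNA fragments are quantified by capillary electrophoresis and fitted bidirectionally against DMSO.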

Experiment [4] in a line: ATG_ERE_CIS: Attagene CIS-FACTORIAL HepG2 Assay for Estrogen Response Element (ERE) (AID 2282940). The conditions noted are these: HepG2 ERE cis-reporter, Attagene RNA transcript; actives raise or lower the signal. The method, boiled down:
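Measuring endogenous transcription factor output, the assay doses transfected HepG2 cells for 24 hours and quantifies reporter transcripts by fluorescent RT-PCR and capillary electrophoresis, with DMSO as baseline.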

Experiment [5] is described as follows: ATG_Ets_CIS: Attagene CIS-FACTORIAL HepG2 Assay for human Erythroblast Transformation Specific (ETS) (AID 2282941). The conditions noted are these: HepG2 ETS cis-reporter transcription; AC50: actives raise or lower the signal unless noted; outcome: actives raise or lower the signal unless noted. The method, boiled down: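 Cis-regulated reporter mRNA induction in HepG2 (transient transfection), 24 h exposure, RT-PCR plus capillary electrophoresis detection; DMSO serves as negative control and baseline.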

The target of experiment [6] is Hepatocyte nuclear factor 3-beta (Homo sapiens) (UniProt Q9Y261). The experiment in a line: ATG_FoxA2_CIS: Attagene CIS-FACTORIAL HepG2 Assay for human Forkhead box A2 (FOXA2) (AID 2282942). The conditions noted are these: HepG2 cis-reporter transcription factor activity, 24 h; actives raise or lower the signal. The method in brief:
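Cells: HepG2, transient multiplex reporter transfection. Exposure 24 h. Detection: reporter-specific RT-PCR, fluorescent labelling, restriction digest, capillary electrophoresis. Analysis: bidirectional curve fit, DMSO as negative control.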

The nature of experiment [7]: ATG_FoxO_CIS: Attagene CIS-FACTORIAL HepG2 Assay for human Forkhead box O (FoxO) (AID 2282943). The conditions noted are these: HepG2 Attagene cis-reporter, FoxO element, mRNA; actives raise or lower the signal. The method in brief: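 Read-out: fluorescence of 6-FAM-labelled reporter cDNA fragments resolved by capillary electrophoresis. Transiently transfected HepG2 cells were dosed for 24 h; activity fitted in both directions relative to DMSO controls.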

A short description of experiment [8]: ATG_GATA_CIS: Attagene CIS-FACTORIAL HepG2 Assay for human GATA Binding Protein (AID 2282944). The conditions noted are these: HepG2 GATA cis-element reporter, Attagene multiplex mRNA; actives raise or lower the signal. The method in brief:
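Measures endogenous transcription factor-driven reporter mRNA in HepG2 cells transiently carrying cis-regulated constructs. 24 h dosing; RNA via oligo(dT) reverse transcription, PCR, HpaI digestion, capillary electrophoresis; fitted relative to DMSO.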

Experiment [9] is described as follows: ATG_GLI_CIS: Attagene CIS-FACTORIAL HepG2 Assay for human Zinc Finger Protein GLI1 (AID 2282945). The conditions noted are these: HepG2, Attagene cis-factorial reporter mRNA, GLI element; actives raise or lower the signal. The method in brief:
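Transiently transfected HepG2 cells report endogenous transcription factor activity via cis-element-driven reporter units. After 24 h compound exposure, reporter mRNA was measured by RT-PCR with capillary electrophoresis; bidirectional fitting against DMSO baseline.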

The target of experiment [10] is Bile acid receptor (Homo sapiens) (UniProt Q96RI1). The experiment in a line: ATG_IR1_CIS: Attagene CIS-FACTORIAL HepG2 Assay for human Nuclear Receptor Subfamily 1 Group H Member 4 (NR1H4), IR1 submotif (AID 2282946). The conditions noted are these: IR1 reporter transcription, actives raise or lower the signal. The method, boiled down: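 Fluorescence of capillary-separated, HpaI-digested RT-PCR reporter products gave IR1-element mRNA induction in HepG2 cells 24 h after dosing. Endogenous transcription factors drove the cis-regulated reporters; activity was fitted bidirectionally against DMSO.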

Experiment [11] in a line: ATG_GRE_CIS: Attagene CIS-FACTORIAL HepG2 Assay for human Glucocorticoid Response Elements (GRE) (AID 2282947). The conditions noted are these: HepG2 GRE cis-reporter, Attagene multiplex mRNA; AC50: actives raise or lower the signal unless noted; outcome: actives raise or lower the signal unless noted. The method, boiled down: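 Read-out: fluorescent reporter-transcript fragments separated by capillary electrophoresis after RT-PCR. Transiently transfected HepG2 cells carrying cis-element-driven reporter units were dosed for 24 h; gain or loss of signal fitted against DMSO control.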

Experiment [12] is described as follows: ATG_M_32_CIS: Attagene CIS-FACTORIAL HepG2 Assay for M32 Transcription Factor (Internal Marker) (AID 2282949).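 Note: background control marker of the multiplexed CIS panel rather than a real target.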 The conditions noted are these: HepG2 Attagene cis-factorial M32 reporter, mRNA; actives raise or lower the signal. The method in brief:
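Transient MRTU transfection of HepG2; 24 h compound treatment; TriZol RNA, oligo(dT) RT, reporter PCR, 6-FAM primer extension, HpaI cut, CE. Gain/loss of signal vs DMSO.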

The nature of experiment [13]: ATG_M_06_CIS: Attagene CIS-FACTORIAL HepG2 Assay for M06 Transcription Factor (Internal Marker) (AID 2282950). The conditions noted are these: HepG2 Attagene CIS-FACTORIAL M06 internal marker reporter; actives raise or lower the signal. The method, boiled down:
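One of many multiplexed endpoints: HepG2 reporter mRNA after 24 h dosing, detected by RT-PCR and capillary electrophoresis fluorescence; gain or loss of signal analysed against DMSO.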

The target of experiment [14] is Hypoxia-inducible factor 1-alpha (Homo sapiens) (UniProt Q16665). The experiment in a line: ATG_HIF1a_CIS: Attagene CIS-FACTORIAL HepG2 Assay for human Hypoxia Inducible Factor 1 (HIF1A) (AID 2282951). The conditions noted are these: HepG2 Attagene cis-factorial HIF1a reporter transcription; actives raise or lower the signal. The method, boiled down: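 HepG2, transient cis-reporter library, 24 h dosing. RNA → RT (oligo dT) → PCR → 6-FAM primer extension → HpaI → CE. Bidirectional curve fit vs DMSO.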

The target in experiment [15] is Hepatocyte nuclear factor 6 (Homo sapiens) (UniProt Q9UBC0). The experiment in a line: ATG_HNF6_CIS: Attagene CIS-FACTORIAL HepG2 Assay for human Hepatocyte Nuclear Factor 6 (HNF6) (AID 2282952). The conditions noted are these: HepG2 Attagene cis-factorial HNF6 reporter transcription; actives raise or lower the signal. The method, boiled down: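 Endogenous factor activity read in transiently transfected HepG2 via promoter-regulated reporter transcripts. RNA harvested 24 h post-dosing, reverse-transcribed, PCR-amplified, FAM-labelled, HpaI-digested and resolved by capillary electrophoresis; fitted in both directions against DMSO.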

The target in experiment [16] is Heat shock factor protein 1 (Homo sapiens) (UniProt Q00613). The experiment in a line: ATG_HSE_CIS: Attagene CIS-FACTORIAL HepG2 Assay for human Heat Shock Transcription Factor 1 (HSE) (AID 2282953). The conditions noted are these: HepG2 HSE cis-reporter, Attagene RNA transcription; actives raise or lower the signal. The method, boiled down:
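Using HepG2 with transfected cis-driven reporter constructs, compound effects on endogenous factor activity are scored as reporter mRNA change at 24 h. Detection: RT-PCR, HpaI digestion, capillary electrophoresis; bidirectional fitting to DMSO.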

The nature of experiment [17]: ATG_PBREM_CIS: Attagene CIS-FACTORIAL HepG2 Assay for human Phenobarbital-responsive Enhancer Module (PBREM) (AID 2282955). The conditions noted are these: HepG2 PBREM cis-reporter, Attagene multiplexed transcription; actives raise or lower the signal. The method in brief: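 HepG2, transient MRTU transfection, 24 h dosing; RNA → oligo(dT) RT → PCR → 6-FAM extension → HpaI → CE. Bidirectional fit vs DMSO.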

A short description of experiment [18]: ATG_ISRE_CIS: Attagene CIS-FACTORIAL HepG2 Assay for human Interferon Regulatory Factor 1 (IRF1) binding to an Interferon-Stimulated Response Element (ISRE) (AID 2282948). The conditions noted are these: HepG2 ISRE cis-reporter (Attagene), mRNA transcription readout; actives raise or lower the signal. The method, boiled down: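 Multiplexed mRNA reporter readout in human liver HepG2 cells: cis-element-driven reporters transfected, compound added for 24 h, transcripts amplified, fluorescently labelled and sized by capillary electrophoresis; curve fitting bidirectional against DMSO.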

Experiment [19] in a line: ATG_MRE_CIS: Attagene CIS-FACTORIAL HepG2 Assay for human Metal Responsive Element (MRE) (AID 2282954). The conditions noted are these: HepG2 MRE cis-reporter transcription, Attagene multiplex; actives raise or lower the signal. The method, boiled down: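 RT-PCR/capillary electrophoresis readout of reporter mRNA, 24 h post-dosing, in HepG2 cells transfected with multiplexed cis-regulated reporter constructs. Gain or loss of signal fitted bidirectionally against DMSO baseline.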

The nature of experiment [20]: ATG_EGR_CIS: Attagene CIS-FACTORIAL HepG2 Assay for human Early Growth Response 1 (EGR1) (AID 2282938). The conditions noted are these: HepG2 Attagene CIS-FACTORIAL EGR reporter mRNA; actives raise or lower the signal. The method, boiled down:
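HepG2, transient MRTU transfection (cis promoters), 24 h compound. RNA → RT (oligo-dT) → PCR → 6-FAM labelling → HpaI cut → CE fluorescence. Bidirectional fit, DMSO baseline.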

Hypoxia-inducible factor 1-alpha (Homo sapiens), sequence (Q16665 whole entry, looked up): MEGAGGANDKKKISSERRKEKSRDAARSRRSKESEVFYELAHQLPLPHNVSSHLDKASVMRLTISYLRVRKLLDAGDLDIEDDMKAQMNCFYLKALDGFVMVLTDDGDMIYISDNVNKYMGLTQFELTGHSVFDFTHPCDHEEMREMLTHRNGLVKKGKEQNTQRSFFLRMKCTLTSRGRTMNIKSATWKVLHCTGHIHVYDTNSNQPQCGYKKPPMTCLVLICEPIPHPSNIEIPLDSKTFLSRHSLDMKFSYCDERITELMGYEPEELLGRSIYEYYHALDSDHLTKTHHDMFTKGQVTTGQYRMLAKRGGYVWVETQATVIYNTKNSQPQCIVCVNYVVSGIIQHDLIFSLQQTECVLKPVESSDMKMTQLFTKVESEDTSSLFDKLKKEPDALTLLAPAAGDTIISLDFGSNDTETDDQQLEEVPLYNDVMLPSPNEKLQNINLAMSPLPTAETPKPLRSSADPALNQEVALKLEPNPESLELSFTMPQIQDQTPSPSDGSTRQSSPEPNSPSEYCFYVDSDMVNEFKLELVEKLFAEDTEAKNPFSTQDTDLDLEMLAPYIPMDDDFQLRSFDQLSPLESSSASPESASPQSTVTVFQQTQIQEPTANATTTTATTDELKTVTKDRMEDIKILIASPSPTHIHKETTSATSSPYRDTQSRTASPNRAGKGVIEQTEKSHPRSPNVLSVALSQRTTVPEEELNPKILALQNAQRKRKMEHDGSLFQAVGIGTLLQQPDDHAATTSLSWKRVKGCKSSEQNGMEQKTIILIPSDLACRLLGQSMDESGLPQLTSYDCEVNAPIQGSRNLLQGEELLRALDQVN
Hepatocyte nuclear factor 6 (Homo sapiens), sequence (Q9UBC0 whole entry, looked up): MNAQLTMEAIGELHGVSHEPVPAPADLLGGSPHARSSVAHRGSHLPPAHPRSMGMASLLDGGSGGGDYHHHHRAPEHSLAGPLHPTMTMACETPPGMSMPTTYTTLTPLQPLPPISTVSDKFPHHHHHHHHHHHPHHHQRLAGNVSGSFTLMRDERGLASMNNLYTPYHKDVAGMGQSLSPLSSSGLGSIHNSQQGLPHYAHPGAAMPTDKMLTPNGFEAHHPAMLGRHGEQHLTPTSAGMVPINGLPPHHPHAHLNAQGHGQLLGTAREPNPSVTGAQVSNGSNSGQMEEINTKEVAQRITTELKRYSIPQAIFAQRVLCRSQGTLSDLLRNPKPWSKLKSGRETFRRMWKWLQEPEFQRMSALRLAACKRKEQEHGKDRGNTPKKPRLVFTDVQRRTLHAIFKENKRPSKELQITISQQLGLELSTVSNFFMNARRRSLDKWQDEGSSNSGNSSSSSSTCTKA
Bile acid receptor (Homo sapiens), sequence (Q96RI1 whole entry, looked up): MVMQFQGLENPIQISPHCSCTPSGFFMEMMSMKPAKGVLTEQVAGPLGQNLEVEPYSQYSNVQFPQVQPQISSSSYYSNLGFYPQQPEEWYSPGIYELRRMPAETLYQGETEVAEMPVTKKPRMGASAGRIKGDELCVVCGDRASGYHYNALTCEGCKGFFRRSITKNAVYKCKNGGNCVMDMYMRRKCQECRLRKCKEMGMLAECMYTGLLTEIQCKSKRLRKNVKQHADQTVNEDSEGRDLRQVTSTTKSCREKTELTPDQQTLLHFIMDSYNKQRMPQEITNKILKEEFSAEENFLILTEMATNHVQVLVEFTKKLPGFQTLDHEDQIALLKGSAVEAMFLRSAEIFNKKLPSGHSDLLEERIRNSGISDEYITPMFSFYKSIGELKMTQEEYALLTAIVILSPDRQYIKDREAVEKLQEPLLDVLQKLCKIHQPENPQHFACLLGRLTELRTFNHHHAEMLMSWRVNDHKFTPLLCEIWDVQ
Heat shock factor protein 1 (Homo sapiens), sequence (Q00613 whole entry, looked up): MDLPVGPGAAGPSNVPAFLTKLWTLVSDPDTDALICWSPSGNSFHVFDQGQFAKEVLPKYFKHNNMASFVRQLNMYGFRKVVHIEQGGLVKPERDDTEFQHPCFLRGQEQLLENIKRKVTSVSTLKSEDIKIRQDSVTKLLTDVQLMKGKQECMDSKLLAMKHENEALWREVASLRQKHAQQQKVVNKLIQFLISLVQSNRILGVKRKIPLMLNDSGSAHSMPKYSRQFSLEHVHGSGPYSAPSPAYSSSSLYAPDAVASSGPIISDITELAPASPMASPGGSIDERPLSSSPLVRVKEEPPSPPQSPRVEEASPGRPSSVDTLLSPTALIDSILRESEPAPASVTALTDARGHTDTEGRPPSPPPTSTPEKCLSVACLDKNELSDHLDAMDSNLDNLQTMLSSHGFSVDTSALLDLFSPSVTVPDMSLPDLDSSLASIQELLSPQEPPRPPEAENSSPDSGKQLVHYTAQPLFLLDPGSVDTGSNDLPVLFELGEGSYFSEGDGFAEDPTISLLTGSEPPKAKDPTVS
Hepatocyte nuclear factor 3-beta (Homo sapiens), sequence (Q9Y261 whole entry, looked up): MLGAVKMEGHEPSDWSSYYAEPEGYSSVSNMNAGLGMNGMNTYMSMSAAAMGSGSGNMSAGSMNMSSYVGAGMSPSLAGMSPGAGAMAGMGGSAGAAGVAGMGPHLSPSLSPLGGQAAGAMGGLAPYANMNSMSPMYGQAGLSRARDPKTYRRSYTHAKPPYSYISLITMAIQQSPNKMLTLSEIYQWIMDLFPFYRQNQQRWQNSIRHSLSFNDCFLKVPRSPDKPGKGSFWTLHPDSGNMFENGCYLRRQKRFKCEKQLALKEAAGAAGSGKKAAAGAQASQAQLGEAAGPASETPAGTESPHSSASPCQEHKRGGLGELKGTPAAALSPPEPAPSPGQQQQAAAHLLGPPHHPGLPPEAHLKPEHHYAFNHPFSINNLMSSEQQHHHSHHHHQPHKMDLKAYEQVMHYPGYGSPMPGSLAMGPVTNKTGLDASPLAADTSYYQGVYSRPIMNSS

The AC50 is the concentration giving half of the maximal activity seen. Turning to `COCC1CCC(CO)CC1` (centres undefined), the result in [1], in [2], in [3], in experiment [5], in experiment [6] and in experiment [7] was inactive. Moreover, the result in [8], in [9], in experiment [10], in [11], in [12] and in [13] was inactive. Besides, the outcome in experiment [14], in experiment [15], in experiment [16] and in experiment [17] was inactive. The concentration at half-maximal activity (AC50) in experiment [4] is 24.4 µM (active).
Turning to `CC(C)C=O`, the result in experiment [1], in [2], in experiment [3], in experiment [5], in experiment [6] and in experiment [7] was inactive. For the same compound, the compound was classed as inactive in experiment [8], in experiment [9], in experiment [11], in experiment [12], in experiment [13] and in [14]. Further, the compound was classed as inactive in experiment [15] and in experiment [17]. Besides, the AC50 in [14] was 157 µM (active).
With `Cc1ccc2ccc3ccc(C)cc3c2c1`, the result in [1], in experiment [2], in experiment [3], in [4], in [5] and in [6] was inactive. Further, the compound was classed as inactive in [7], in experiment [8], in experiment [9], in [10], in experiment [11] and in experiment [18]. In addition, the compound was called inactive in [12], in [13], in [14], in experiment [15], in [16] and in [19]. The outcome in experiment [17] was inactive.
`CC[N+](CC)(CC)Cc1ccccc1`: the outcome in experiment [1], in experiment [2], in experiment [20], in experiment [3], in [5] and in experiment [7] was inactive. The compound was classed as inactive in [8], in experiment [10], in [11], in experiment [18], in experiment [12] and in experiment [13]. Also, the compound was called inactive in experiment [14], in [15], in [16], in experiment [19] and in experiment [17].
`CCCC=O`: the result in [1], in experiment [2], in experiment [3], in experiment [5], in experiment [6] and in experiment [7] was inactive. For the same compound, the result in experiment [8], in [11], in experiment [18], in [12], in experiment [13] and in experiment [14] was inactive. In addition, the compound was classed as inactive in experiment [15], in experiment [16], in experiment [19] and in experiment [17].
